Experimental data as given in the supplement of paper PMC11732987, “Enantioselective OTUD7B fragment discovery through chemoproteomics screening and high-throughput optimisation” (Communications Chemistry, 2025).

Experiments:
Test in all cases: log2 ratio of Biotin-Ahx-Ub-VS probe labelling (fragment/DMSO); higher = less target engagement (more negative = stronger competition), active = hit call of the paper (q ≤ 0.05, log2 ratio ≤ -1)
Details in all cases: compound concentration: 200 uM; treatment time: 3 h
USP34 = USP34 (UniProt Q70CQ2)
Sequence of USP34 (Q70CQ2 whole entry, the tested form may be a part): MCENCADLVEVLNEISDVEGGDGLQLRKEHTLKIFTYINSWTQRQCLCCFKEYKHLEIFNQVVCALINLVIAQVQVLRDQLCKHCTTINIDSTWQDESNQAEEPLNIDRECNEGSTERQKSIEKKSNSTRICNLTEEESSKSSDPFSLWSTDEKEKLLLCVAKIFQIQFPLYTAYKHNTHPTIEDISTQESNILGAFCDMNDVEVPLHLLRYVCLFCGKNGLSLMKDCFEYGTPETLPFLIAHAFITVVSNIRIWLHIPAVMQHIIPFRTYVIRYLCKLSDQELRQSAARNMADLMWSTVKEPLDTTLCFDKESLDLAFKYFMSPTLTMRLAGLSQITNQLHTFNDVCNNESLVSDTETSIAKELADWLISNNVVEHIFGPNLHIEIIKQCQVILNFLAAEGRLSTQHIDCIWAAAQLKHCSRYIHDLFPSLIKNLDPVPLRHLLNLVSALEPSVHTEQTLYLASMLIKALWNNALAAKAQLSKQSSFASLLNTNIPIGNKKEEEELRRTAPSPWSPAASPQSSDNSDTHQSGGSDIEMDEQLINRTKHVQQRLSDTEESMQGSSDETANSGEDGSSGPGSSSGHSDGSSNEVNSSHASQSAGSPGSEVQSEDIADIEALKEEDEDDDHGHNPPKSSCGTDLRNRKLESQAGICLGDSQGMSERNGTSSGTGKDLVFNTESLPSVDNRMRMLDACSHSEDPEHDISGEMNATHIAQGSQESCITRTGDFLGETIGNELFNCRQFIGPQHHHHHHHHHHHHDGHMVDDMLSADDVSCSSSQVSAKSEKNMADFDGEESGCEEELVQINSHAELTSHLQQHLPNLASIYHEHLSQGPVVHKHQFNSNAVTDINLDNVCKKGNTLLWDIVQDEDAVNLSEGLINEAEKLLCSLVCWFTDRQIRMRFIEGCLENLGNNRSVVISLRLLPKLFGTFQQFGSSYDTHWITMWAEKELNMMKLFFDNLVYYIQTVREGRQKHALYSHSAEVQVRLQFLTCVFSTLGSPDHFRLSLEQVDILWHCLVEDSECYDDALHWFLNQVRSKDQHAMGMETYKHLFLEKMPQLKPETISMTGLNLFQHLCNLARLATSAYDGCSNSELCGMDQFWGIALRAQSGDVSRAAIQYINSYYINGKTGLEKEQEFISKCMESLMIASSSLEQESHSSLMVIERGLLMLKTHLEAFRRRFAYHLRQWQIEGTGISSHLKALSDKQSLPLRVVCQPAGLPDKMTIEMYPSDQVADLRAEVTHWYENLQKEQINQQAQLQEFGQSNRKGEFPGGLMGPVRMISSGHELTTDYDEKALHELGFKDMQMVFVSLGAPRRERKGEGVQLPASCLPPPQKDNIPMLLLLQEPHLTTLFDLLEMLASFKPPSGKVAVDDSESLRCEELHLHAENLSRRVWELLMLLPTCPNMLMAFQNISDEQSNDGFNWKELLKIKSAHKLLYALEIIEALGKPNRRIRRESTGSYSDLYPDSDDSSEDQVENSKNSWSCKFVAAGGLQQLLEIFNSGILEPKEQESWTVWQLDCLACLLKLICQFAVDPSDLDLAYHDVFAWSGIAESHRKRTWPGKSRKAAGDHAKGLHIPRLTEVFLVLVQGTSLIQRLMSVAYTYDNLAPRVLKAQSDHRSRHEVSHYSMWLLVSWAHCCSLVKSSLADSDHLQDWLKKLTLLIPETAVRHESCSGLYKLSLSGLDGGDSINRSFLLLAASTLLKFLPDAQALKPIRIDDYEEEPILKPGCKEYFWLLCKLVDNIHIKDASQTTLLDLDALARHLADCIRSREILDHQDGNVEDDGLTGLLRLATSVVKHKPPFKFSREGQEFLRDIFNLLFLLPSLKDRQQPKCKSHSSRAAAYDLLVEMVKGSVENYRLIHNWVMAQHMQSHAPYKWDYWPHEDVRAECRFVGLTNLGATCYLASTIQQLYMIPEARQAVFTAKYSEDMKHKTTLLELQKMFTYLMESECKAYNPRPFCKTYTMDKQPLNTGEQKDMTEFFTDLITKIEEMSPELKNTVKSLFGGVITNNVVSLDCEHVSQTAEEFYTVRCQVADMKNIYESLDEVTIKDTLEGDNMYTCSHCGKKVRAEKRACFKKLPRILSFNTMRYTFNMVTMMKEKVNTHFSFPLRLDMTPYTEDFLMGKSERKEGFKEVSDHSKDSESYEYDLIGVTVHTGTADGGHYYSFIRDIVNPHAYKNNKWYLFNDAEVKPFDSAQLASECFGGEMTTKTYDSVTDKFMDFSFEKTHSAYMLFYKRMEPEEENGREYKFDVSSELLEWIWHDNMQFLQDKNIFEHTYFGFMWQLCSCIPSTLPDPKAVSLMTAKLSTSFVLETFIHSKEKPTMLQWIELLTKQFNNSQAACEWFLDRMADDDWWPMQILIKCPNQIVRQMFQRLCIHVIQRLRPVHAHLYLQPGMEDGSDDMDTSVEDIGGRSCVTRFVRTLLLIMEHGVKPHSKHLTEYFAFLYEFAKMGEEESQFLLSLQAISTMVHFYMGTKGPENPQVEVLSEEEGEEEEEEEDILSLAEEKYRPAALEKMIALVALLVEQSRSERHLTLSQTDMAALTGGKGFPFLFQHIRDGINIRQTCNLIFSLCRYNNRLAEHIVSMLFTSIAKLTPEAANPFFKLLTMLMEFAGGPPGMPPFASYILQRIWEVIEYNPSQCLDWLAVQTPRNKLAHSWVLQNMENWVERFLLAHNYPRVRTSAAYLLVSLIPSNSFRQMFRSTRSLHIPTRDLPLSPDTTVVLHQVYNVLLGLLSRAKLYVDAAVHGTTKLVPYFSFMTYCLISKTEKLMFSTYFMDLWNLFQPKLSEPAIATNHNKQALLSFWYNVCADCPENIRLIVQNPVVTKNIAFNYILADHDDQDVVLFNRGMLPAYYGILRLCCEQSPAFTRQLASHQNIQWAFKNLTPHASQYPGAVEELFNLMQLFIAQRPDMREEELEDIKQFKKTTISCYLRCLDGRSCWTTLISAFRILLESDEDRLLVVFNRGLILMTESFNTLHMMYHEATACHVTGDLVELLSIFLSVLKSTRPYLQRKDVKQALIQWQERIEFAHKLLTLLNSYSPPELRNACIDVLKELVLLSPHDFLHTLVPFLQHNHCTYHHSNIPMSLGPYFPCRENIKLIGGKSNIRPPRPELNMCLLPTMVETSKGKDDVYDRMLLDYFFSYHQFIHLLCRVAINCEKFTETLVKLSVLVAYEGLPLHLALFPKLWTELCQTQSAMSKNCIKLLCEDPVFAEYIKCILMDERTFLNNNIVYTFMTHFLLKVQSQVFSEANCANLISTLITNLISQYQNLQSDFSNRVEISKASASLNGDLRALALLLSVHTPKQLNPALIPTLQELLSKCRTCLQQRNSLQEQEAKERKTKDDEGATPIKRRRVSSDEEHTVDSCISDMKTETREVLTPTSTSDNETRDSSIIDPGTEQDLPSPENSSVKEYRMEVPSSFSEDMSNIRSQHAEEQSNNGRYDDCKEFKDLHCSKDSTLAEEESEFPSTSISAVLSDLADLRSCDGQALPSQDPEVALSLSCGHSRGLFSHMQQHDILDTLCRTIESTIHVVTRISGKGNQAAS
Summary of the method: (§1)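 Triplicate samples of HEK293T lysate, 495 µg each, received fragment at 200 µM or vehicle for 3 h, followed by Biotin-Ahx-Ub-VS (0.5 µM final) for 1 h. After NeutrAvidin enrichment of labelled DUBs and LysC/trypsin digestion, peptides were run by diaPASEF LC-MS/MS. The values are average log2 fragment/vehicle ratios from global-median-normalised Spectronaut label-free quantities, tested by unpaired t-test on proteins having ≥2 unique peptides.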

USP36 = biological target: T1, USP36 (UniProt Q9P275)
T1 sequence (whole entry): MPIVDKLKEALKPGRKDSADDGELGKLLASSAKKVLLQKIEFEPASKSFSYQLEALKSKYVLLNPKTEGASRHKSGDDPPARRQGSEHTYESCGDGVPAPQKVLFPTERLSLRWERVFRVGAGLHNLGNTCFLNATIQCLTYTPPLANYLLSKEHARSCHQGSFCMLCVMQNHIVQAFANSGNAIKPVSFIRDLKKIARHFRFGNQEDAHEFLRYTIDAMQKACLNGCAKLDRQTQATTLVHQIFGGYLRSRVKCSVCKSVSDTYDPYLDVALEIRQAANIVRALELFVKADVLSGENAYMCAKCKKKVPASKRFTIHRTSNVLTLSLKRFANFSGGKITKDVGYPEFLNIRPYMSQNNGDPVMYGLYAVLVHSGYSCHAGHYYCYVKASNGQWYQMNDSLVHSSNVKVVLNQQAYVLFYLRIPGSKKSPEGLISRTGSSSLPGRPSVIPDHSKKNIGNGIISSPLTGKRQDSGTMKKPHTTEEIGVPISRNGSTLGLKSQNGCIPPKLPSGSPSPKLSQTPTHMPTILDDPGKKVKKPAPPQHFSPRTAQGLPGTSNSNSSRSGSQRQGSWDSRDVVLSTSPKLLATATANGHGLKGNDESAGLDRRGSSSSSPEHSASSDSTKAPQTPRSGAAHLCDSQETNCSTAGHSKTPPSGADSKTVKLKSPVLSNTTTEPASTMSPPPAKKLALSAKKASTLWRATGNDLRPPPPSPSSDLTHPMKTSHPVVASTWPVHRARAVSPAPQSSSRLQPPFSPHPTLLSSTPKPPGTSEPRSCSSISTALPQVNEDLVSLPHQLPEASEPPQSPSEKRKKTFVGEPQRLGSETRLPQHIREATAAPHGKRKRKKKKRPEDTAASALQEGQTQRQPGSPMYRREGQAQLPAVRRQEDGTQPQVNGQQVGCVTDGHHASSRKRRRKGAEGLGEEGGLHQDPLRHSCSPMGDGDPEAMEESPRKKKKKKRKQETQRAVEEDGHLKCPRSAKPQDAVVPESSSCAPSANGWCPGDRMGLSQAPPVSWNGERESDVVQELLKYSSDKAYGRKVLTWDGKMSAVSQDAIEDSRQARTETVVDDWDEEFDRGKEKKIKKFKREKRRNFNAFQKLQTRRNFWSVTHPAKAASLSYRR
Summary of the method: as §1

USP38 = biological target: T2, USP38 (UniProt Q8NB14)
T2 sequence (whole entry): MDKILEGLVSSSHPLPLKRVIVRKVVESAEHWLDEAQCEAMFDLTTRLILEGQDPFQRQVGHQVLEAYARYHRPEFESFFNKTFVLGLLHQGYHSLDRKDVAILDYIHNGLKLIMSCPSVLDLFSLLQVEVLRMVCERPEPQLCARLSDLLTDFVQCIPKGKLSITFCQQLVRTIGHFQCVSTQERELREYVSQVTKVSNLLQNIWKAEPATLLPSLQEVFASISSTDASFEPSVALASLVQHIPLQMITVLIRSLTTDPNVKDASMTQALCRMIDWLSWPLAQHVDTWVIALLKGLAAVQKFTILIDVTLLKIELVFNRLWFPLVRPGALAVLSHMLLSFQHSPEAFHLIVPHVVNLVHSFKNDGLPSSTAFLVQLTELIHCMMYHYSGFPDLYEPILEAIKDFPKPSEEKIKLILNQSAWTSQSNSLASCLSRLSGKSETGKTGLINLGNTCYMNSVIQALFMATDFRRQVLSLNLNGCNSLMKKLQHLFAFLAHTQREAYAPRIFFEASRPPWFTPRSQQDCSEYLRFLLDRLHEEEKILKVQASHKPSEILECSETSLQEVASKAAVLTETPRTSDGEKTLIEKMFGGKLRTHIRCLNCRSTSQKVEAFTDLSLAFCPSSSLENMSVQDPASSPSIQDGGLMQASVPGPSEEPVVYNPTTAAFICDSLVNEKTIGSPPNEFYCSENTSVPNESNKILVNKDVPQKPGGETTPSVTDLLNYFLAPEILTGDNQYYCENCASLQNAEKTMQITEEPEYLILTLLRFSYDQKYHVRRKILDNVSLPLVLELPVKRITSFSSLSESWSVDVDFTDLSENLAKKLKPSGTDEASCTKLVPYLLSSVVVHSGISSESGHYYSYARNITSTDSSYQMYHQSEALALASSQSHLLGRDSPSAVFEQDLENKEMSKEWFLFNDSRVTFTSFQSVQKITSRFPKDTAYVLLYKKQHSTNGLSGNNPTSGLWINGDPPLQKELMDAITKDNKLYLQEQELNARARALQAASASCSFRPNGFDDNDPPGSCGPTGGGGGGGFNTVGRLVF
Summary of the method: as §1

USP39 = biological target: T3, USP39 (UniProt Q53GS9)
T3 sequence (whole entry): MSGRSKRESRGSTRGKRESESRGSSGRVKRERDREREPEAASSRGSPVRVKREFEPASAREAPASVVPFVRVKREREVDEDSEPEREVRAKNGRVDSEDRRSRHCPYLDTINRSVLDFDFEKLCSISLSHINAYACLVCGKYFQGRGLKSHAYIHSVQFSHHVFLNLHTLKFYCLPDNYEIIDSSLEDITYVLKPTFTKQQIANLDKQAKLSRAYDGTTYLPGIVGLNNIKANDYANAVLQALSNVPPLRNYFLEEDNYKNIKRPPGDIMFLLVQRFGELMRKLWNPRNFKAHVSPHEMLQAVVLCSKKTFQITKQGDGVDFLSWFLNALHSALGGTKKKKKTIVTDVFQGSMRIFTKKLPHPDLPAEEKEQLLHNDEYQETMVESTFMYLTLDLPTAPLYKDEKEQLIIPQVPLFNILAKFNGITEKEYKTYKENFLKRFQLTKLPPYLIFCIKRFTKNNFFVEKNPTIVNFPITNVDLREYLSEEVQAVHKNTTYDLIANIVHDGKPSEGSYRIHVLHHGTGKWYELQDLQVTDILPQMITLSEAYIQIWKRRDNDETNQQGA
Summary of the method: as §1

USP4 = biological target: T4, USP4 (UniProt Q13107)
T4 sequence (whole entry): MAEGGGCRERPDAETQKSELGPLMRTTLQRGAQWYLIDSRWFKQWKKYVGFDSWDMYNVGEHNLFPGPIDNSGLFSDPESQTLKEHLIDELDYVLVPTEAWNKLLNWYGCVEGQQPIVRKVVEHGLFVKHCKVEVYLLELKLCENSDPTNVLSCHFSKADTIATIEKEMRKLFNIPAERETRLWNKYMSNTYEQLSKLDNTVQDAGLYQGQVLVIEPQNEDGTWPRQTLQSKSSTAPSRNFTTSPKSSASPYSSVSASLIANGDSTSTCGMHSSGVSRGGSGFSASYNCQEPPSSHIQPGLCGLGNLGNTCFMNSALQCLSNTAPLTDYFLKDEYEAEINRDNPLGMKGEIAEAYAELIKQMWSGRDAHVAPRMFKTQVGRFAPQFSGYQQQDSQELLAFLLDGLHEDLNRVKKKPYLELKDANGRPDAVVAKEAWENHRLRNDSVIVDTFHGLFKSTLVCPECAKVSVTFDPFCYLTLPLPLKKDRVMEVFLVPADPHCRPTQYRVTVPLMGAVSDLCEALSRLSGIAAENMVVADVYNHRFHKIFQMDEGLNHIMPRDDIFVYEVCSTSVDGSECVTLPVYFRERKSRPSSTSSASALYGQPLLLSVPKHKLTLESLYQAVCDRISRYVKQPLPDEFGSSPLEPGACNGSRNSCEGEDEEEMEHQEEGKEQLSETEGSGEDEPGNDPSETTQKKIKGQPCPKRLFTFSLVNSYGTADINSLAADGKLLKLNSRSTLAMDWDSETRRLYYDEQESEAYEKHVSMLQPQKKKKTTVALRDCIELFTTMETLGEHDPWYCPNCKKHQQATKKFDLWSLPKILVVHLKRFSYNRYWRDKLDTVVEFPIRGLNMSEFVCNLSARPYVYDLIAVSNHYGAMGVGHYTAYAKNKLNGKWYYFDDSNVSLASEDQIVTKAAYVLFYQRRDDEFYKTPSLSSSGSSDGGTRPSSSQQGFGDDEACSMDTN
Summary of the method: as §1

Measured: log2 ratio of Biotin-Ahx-Ub-VS probe labelling

O=C(CCl)Nc1ccc2c(c1)OC(F)(F)O2
inactive: USP34 -0.119 | USP36 0.029 | USP38 0.122 | USP39 0.433 | USP4 0.0436
